Experimental data: PubChem BioAssay (NCI)
About 79,000 compounds went through this panel and 15% of them were active in at least one assay; those are over-represented in the sample as a whole. Active and inactive are the calls of the source. Cut-off read from the data, not from the text of the source: active = growth inhibition above about 70%; inactive = the rest.

How the values were obtained:
[1] = NCI Yeast Anticancer Drug Screen. Data for the rad52 strain (AID 147);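 note: 0% = growth of vehicle-treated control cultures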; settings: S. cerevisiae rad52 mutant growth inhibition, hits give high values
How it was run: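 Read-out: growth inhibition versus vehicle-treated controls. Cells were a DNA repair-deficient yeast strain treated with compounds.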

[2] = NCI Yeast Anticancer Drug Screen. Data for the wt1 strain (AID 149);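 note: 0% = growth of vehicle-treated wt1 cultures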; settings: S. cerevisiae wt1 strain (SPY 50644) growth inhibition, hits give high values
How it was run: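 wt1 yeast, compound-treated; % growth inhibition vs vehicle control.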

[3] = NCI Yeast Anticancer Drug Screen. Data for the rad50EPP+ strain (AID 151);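 note: 0% = growth of vehicle-treated control cultures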; settings: S. cerevisiae rad50 mutant strain, hits give high values
How it was run: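 Growth inhibition read against vehicle controls in rad50EPP+ yeast, a strain altered in DNA damage repair, after compound exposure.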

[4] = NCI Yeast Anticancer Drug Screen. Data for the mgt1 strain (AID 153); settings: S. cerevisiae mgt1 mutant growth inhibition, hits give high values
How it was run: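 mgt1 yeast grown with test compound; read-out is growth inhibition versus vehicle-treated cultures.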

[5] = NCI Yeast Anticancer Drug Screen. Data for the rad50 strain (AID 155);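 note: 0% = growth of vehicle-only cultures of the same strain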; settings: S. cerevisiae rad50 strain growth inhibition, hits give high values
How it was run: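 Genetically altered yeast (DNA repair pathway); compound treatment; growth inhibition vs vehicle ctrl.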

[6] = NCI Yeast Anticancer Drug Screen. Data for the mec2-1 strain (AID 157); settings: S. cerevisiae mec2-1 strain, hits give high values
How it was run: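 Yeast mec2-1 mutant treated with compound. Readout: growth inhibition vs vehicle controls.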

[7] = NCI Yeast Anticancer Drug Screen. Data for the rad14 strain (AID 159);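 note: 0% = growth of vehicle-treated control cultures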; settings: S. cerevisiae rad14 strain growth inhibition, hits give high values
How it was run: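 Test compounds were applied to a repair-deficient yeast strain. Its growth was then compared with that of cultures given vehicle alone, and inhibition was expressed relative to those controls.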

[8] = NCI Yeast Anticancer Drug Screen. Data for the sgs1 mgt1 strain (AID 161);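 note: 0% = growth of cultures given vehicle only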; settings: S. cerevisiae sgs1 mgt1 strain, hits give high values
How it was run: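 Inhibition of yeast growth, normalised to vehicle-treated controls, is reported for a strain bearing genetic alterations in DNA damage repair.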

[9] = NCI Yeast Anticancer Drug Screen. Data for the CLN2oe strain (AID 163);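 note: 0% = growth of vehicle-only control cultures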; settings: S. cerevisiae CLN2oe strain, hits give high values
How it was run: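 Read-out: yeast growth inhibition, expressed relative to vehicle-only controls. The strain bears an engineered cell-cycle alteration.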

[10] = NCI Yeast Anticancer Drug Screen. Data for the cln2 rad14 strain (AID 165);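 note: 0% = growth equal to vehicle treated cultures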; settings: S. cerevisiae cln2 rad14 strain, hits give high values
How it was run: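 cln2 rad14 yeast strain; compound exposure; growth inhibition read vs vehicle controls.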

[11] = NCI Yeast Anticancer Drug Screen. Data for the bub3 strain (AID 167); settings: S. cerevisiae bub3 mutant strain, hits give high values
How it was run: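 Yeast carrying a defined mutation is treated with each compound, and growth is compared with that of vehicle-exposed cells to give inhibition.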

[12] = NCI Yeast Anticancer Drug Screen. Data for the wt2 strain (AID 169);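 note: 0% = growth of vehicle-treated yeast cultures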; settings: S. cerevisiae wt2 strain growth inhibition, hits give high values
How it was run: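 Read-out: growth inhibition versus vehicle-treated control cultures after compound exposure of the yeast strain.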

[13] = NCI Yeast Anticancer Drug Screen. Data for the mlh1 strain (AID 171);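 note: 0% = growth of vehicle-treated control cultures of the same strain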; settings: S. cerevisiae mlh1 strain growth inhibition, hits give high values
How it was run: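 Read-out: growth inhibition versus vehicle controls. Strain: engineered yeast with a defined DNA repair or cell cycle defect, compound-treated.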

[14] = NCI Yeast Anticancer Drug Screen. Data for the sgs1 strain (AID 173);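 note: 0% = growth of vehicle-only control cultures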; settings: S. cerevisiae sgs1 mutant, hits give high values
How it was run: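 Read-out: yeast growth inhibition relative to vehicle controls, following compound exposure of a strain with a defined DNA repair/cell cycle alteration.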

[15] = NCI Yeast Anticancer Drug Screen. Data for the mlh1 rad18 strain (AID 175); settings: S. cerevisiae mlh1 rad18 strain growth inhibition, hits give high values
How it was run: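 Yeast w/ defined DNA-repair lesions; compound exposure; growth vs vehicle controls → % inhibition.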

[16] = NCI Yeast Anticancer Drug Screen. Data for the rad18 strain (AID 177); settings: S. cerevisiae rad18 mutant growth inhibition, hits give high values
How it was run: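 Readout: growth inhibition vs vehicle controls. Cells: genetically altered yeast strain, DNA repair defect.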

[17] = at 5.0 µM (retest, dose inferred, filed as 0.5)
[18] = at 50.0 µM (retest, dose inferred, filed as 5.0)

Measured: growth inhibition

OC1CCCc2c1cc1ccc3cccc4ccc2c1c34 (stereo not drawn)
inactive: [1]; at 1.2 µM -7% | [1]; at 3.7 µM -2% | [2]; at 1.2 µM -2% | [2]; at 3.7 µM -10% | [3]; at 1.2 µM 0% | [3]; at 3.7 µM 37% | [3]; at 11.0 µM 46% | [3]; at 33.0 µM 57% | [3]; at 100.0 µM 62% | [4]; at 1.2 µM -4% | [4]; at 3.7 µM -8% | [5]; at 1.2 µM -17% | [5]; at 3.7 µM -14% | [5]; [17] 30% | [6]; at 1.2 µM -5% | [6]; at 3.7 µM -5% | [6]; [17] 12% | [7]; at 1.2 µM 0% | [7]; at 3.7 µM 13% | [8]; [17] 29% | [9]; at 1.2 µM -9% | [9]; at 3.7 µM -14% | [10]; [17] -4% | [11]; at 1.2 µM -11% | [11]; at 3.7 µM -3% | [11]; [17] 4% | [12]; at 1.2 µM -1% | [12]; at 3.7 µM 10% | [13]; at 1.2 µM -16% | [13]; at 3.7 µM -10% | [14]; at 1.2 µM -8% | [14]; at 3.7 µM -3% | [15]; [17] 52% | [16]; at 1.2 µM -11% | [16]; at 3.7 µM -3%
active: [1]; at 11.0 µM 98% | [1]; at 33.0 µM 96% | [1]; at 100.0 µM 91% | [2]; at 11.0 µM 99% | [2]; at 33.0 µM 98% | [2]; at 100.0 µM 92% | [4]; at 11.0 µM 99% | [4]; at 33.0 µM 98% | [4]; at 100.0 µM 90% | [5]; at 11.0 µM 98% | [5]; at 33.0 µM 95% | [5]; [18] 92% | [5]; at 50.0 µM 95.6% | [5]; at 100.0 µM 88% | [6]; at 11.0 µM 99% | [6]; at 33.0 µM 96% | [6]; [18] 93% | [6]; at 50.0 µM 94.1% | [6]; at 100.0 µM 88% | [7]; at 11.0 µM 99% | [7]; at 33.0 µM 97% | [7]; at 100.0 µM 91% | [8]; [18] 94% | [8]; at 50.0 µM 97.4% | [9]; at 11.0 µM 99% | [9]; at 33.0 µM 97% | [9]; at 100.0 µM 91% | [10]; [18] 94% | [10]; at 50.0 µM 94% | [11]; at 11.0 µM 98% | [11]; at 33.0 µM 97% | [11]; [18] 92% | [11]; at 50.0 µM 95.5% | [11]; at 100.0 µM 89% | [12]; at 11.0 µM 100% | [12]; at 33.0 µM 98% | [12]; at 100.0 µM 94% | [13]; at 11.0 µM 98% | [13]; at 33.0 µM 97% | [13]; at 100.0 µM 90% | [14]; at 11.0 µM 99% | [14]; at 33.0 µM 97% | [14]; at 100.0 µM 90% | [15]; [18] 93% | [15]; at 50.0 µM 94.8% | [16]; at 11.0 µM 99% | [16]; at 33.0 µM 98% | [16]; at 100.0 µM 92%
